The campaign covered roughly 1,300 compounds. About 750 (58%) were called active. Some of the results follow. Unmarked numbers belong to inactive results.

The experiment deals with Sulfhydryl oxidase 1 (Homo sapiens) (UniProt O00391). The experiment is described as follows: QSOX1 enzyme inhibitors, primary screen, biochemical, ROS-Glo H2O2 luminescence, HTS (AID 1347418). The following applies: recombinant QSOX1, ROS-Glo H2O2 luminescence; at 12.5 µM; hits give high values; active = any value above zero.
Sulfhydryl oxidase 1 (Homo sapiens), sequence (O00391 whole entry, looked up): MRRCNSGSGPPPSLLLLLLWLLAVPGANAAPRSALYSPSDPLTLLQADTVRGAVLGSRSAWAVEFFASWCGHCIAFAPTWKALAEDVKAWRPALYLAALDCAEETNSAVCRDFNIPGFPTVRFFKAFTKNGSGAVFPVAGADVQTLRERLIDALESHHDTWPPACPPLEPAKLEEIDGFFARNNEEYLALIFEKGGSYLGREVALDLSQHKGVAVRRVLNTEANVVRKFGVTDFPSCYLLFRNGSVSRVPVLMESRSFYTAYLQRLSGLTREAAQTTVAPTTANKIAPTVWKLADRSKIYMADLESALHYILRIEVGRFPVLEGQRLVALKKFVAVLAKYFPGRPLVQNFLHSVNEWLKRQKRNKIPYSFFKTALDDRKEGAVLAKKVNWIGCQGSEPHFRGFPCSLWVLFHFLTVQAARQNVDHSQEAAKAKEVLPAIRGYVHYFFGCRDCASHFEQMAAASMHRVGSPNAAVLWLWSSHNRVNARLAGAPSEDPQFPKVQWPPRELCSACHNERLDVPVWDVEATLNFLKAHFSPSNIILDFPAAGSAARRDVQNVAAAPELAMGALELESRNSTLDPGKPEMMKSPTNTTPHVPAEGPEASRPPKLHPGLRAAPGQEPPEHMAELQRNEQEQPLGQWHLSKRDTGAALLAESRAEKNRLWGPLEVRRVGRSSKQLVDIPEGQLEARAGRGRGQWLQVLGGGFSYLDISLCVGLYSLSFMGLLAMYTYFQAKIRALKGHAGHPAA
In the case of `Fc1ccc(CN(C2=NCCN2)c2c(Cl)cccc2Cl)cc1`, the inhibition was 1.1% (active).
For `CCN1CCC[C@H]1CNC(=O)c1c(O)c(Cl)cc(Cl)c1OC`, the inhibition is 2.3% (active).
In the case of `CC(=O)NNC(=O)N1Cc2ccccc2Oc2ccc(Cl)cc21` it was 2.6% (active); in that of `O=C1NC(=O)C(c2ccccc2[N+](=O)[O-])=C1Nc1ccc(O)c(Cl)c1`, 35.4% (active).
Turning to `O=c1[nH]cnc2[nH]ncc12`, the inhibition is 7.1% (active).
Consider `CC(C)Cn1c(=O)n(C)c(=O)c2[nH]cnc21`, for which the inhibition is 1.8% (active).
For the compound `CC(C)(C)[C@]1(O)CCN2C[C@H]3c4ccccc4CCc4cccc(c43)[C@@H]2C1`, the inhibition was -0.1%.
Turning to `COc1ccc2c(c1OC)C(=O)O[C@@H]2[C@H]1c2c(cc3c(c2OC)OCO3)CCN1C`, the inhibition is -4.2%.
For the compound `NC(Cc1ccc(Cl)cc1)C(=O)O` (stereo not drawn), the inhibition is -3.4%.
Take `Cn1cc(C(F)(F)F)nc1-c1ccc(OCC(O)CNCCOc2ccc(O)c(C(N)=O)c2)cc1` (stereo not drawn): the inhibition is 5.6% (active).
In the case of `CC(C)[C@@H]1CC[C@@H](C)C[C@@H]1P(=O)(c1ccccc1)c1ccccc1`, the inhibition was 2.9% (active).
Take `O=[N+]([O-])c1cccc2cn[nH]c12`: the inhibition is -7.7%.
The value for `CC(C)(CO)Cc1cc(C(C)(C)C)c(O)c(C(C)(C)C)c1` was 4.9% (active).
In the case of `COC(=O)C1=C(C)NC(C)=C([N+](=O)[O-])C1c1ccccc1C(F)(F)F` (stereo not drawn) it was -3.4%.
For the compound `NOCC(=O)O`, the inhibition is -7.4%.
In the case of `CC(COc1ccccc1)N(CCCl)Cc1ccccc1` (stereo not drawn), the inhibition is 9.5% (active).
As to `N[C@@H](CCCC(=O)O)C(=O)O`, the inhibition was 6.7% (active).
As to `CCOC(=O)C1=C(C)NC(C)=C(C(=O)OCC)C1c1c(F)c(F)c(F)c(F)c1F`, the inhibition is -3.2%.
For `CCN(CC)C(C)CN1c2ccccc2Sc2ccccc21` (stereo not drawn), the inhibition is 50.6% (active).
`COCC(=O)O[C@]1(CCN(C)CCCc2nc3ccccc3[nH]2)CCc2cc(F)ccc2[C@@H]1C(C)C`: the inhibition is -5.7%.
In the case of `NC1CONC1=O` (stereo not drawn) it was -3.5%; in that of `N[C@H](CO)C(=O)O`, 1.4% (active).
With `O=C1c2c(O)cc(O)cc2OC(c2ccc(O)c(O)c2)C1O` (stereo not drawn), the inhibition was 9.8% (active).
In the case of `CCN(c1nc(N)c(C(=O)N=C(N)N)nc1Cl)C(C)C`, the inhibition was -3.8%.
With `OC(CN1CCC(Cc2ccc(F)cc2)CC1)c1ccc(Cl)cc1` (stereo not drawn), the inhibition was 7.6% (active).
In the case of `Cc1cccc(/C=C/c2ccccc2)n1` it was 13.7% (active); in that of `COc1ccccc1CNCCCCCCNCCCCCCCCNCCCCCCCNc1ccccc1OC`, 1.8% (active); in that of `O=C1O/C(=C/Br)CCC1c1cccc2ccccc12` (stereo not drawn), 2.5% (active).

The record behind these values is PubChem BioAssay AID1347418 (Sanford-Burnham Center for Chemical Genomics, 2020).
